DT40 TDP1 no CPT = qHTS for Inhibitors of human tyrosyl-DNA phosphodiesterase 1 (TDP1): qHTS in cells in absence of CPT; 15% of 420,000 active; Potency, µM (series often up to 46.2 µM), usual class: inhibitors; DT40 Tdp1-/- hTDP1 cells, no CPT, ATP luminescence, 48 h; further: nearly all actives have a fitted effect of over 55% in size
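Stably hTDP1-transfected Tdp1-null chicken DT40 cells were treated with library compounds minus camptothecin and grown for at least 48 hr at 37 °C, after which cellular ATP was quantified by luminescence.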
RORgamma inh = ROR gamma (mouse) transcription inhibition | Potency, µM (doses to about 53.6 µM), hits mostly inhibitors | 5.4% of 310,000 active | P51450 | Drosophila S2 Gal4-RORgamma UAS-luciferase reporter, 20 h; further: nearly all actives have a fitted effect of over 60% in size
Target sequence (P51450 whole entry, looked up, the tested form may be a part): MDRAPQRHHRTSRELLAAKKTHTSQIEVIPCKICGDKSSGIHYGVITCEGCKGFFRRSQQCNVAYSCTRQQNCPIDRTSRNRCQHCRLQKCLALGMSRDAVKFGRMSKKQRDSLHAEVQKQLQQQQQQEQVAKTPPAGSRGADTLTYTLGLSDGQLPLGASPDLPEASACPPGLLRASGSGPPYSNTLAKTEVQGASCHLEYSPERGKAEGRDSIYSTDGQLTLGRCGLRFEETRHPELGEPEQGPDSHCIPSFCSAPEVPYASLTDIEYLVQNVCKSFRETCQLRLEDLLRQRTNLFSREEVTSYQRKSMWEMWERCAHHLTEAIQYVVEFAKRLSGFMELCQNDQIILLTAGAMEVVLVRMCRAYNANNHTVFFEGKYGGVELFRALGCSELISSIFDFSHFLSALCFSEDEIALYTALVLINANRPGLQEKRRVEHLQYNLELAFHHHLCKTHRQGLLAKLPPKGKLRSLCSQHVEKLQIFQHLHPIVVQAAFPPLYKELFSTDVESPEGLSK
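Stable Schneider cell line, Gal4 DNA-binding domain fused to ROR gamma, UAS-luciferase. Cmpd 1 hr RT → CuSO4 700 uM final → 20 hr RT → luciferase reagent 10 min → luminescence.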
DT40 TDP1 CPT = growth inhibition of DT40 Tdp1-/-;hTDP1 cells with camptothecin (screen for TDP1 inhibitors) | chicken DT40 Tdp1-/-;hTDP1 cells + 20 nM CPT, ATP luminescence, 48 h | 12% of 420,000 active | Potency, µM (doses to about 46.2 µM), actives largely listed as inhibitors; further: nearly all actives have a fitted effect of over 55% in size
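Cell growth measured by CellTiter-Glo luminescence after a minimum 48 h, 37 C compound exposure with 20 nM CPT in Tdp1-knockout DT40 cells stably expressing hTDP1, seeded 400/well; qHTS titration format.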
Gal4-VP16 FLuc = Gal4-VP16 reporter inhibition counter-screen; Drosophila S2 Gal4-VP16 UAS-luciferase, luminescence, 20 h; 3.5% of 310,000 active; Potency, µM (highest dose often 53.6 µM), usual class: inhibitors;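 further: Gal4-VP16 expression switched on by copper sulfate through the metallothionein promoter; nearly all actives have a fitted effect of over 50% in size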
ELG1 DNA repair = ELG1-dependent DNA repair inhibition. 2.3% of 330,000 active. AID 504467. Potency, µM (doses to about 46.1 µM), most hits filed as inhibitors. HEK293T ELG1-luciferase reporter, luminescence, 16 h; DNA damage induced by 5-fluorouridine; further: nearly all actives have a fitted effect of over 55% in size
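DMSO vehicle served as the neutral condition. Each well held 2,000 cells given 5-fluorouridine plus compound; after 16 hr at 37 °C/5% CO2, ONE-Glo was added and luciferase measured 30 min later.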
ALOX12 inh = blocks human arachidonate 12S-lipoxygenase; P18054; purified 12hLO, xylenol orange hydroperoxide absorbance; Potency, µM (series often up to 108 µM), actives largely listed as inhibitors; 1.1% of 580,000 active; AID 1671190
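Purified human 12hLO at 150 nM in 25 mM Hepes, 0.01% Triton X-100, pH 7.0, preincubated 15 min at room temperature with compound. Reaction started with 40 uM arachidonic acid, 30 min at room temperature. Hydroperoxide measured by Fe-xylenol orange, 573/405 nm absorbance ratio.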
Hits are given with their value; ! = a repeat was not active; [ ] = another dose, or the depositor's remark. This is a sample that favours compounds with a hit; in the whole collection about 15% have one here. The call rests on the fitted dose curve; in most records, active means well fitted curve in the direction sought with a large enough effect; inconclusive means small, poorly fitted or top-dose-only effect, or another doubt; inactive means no such curve, though single readings can be large; an effect the other way counts as inactive or inconclusive.

O=C(NCc1ccco1)c1ccc(N2CCCCC2)c([N+](=O)[O-])c1 was read as DT40 TDP1 no CPT inactive, RORgamma inh inconclusive, DT40 TDP1 CPT inactive, Gal4-VP16 FLuc inactive, ELG1 DNA repair inconclusive and ALOX12 inh inactive.
Oc1ccccc1OCCOc1ccccc1OCCOc1ccccc1O was read as DT40 TDP1 no CPT 21µM, RORgamma inh inactive, DT40 TDP1 CPT inconclusive, Gal4-VP16 FLuc inactive, ELG1 DNA repair inconclusive and ALOX12 inh inactive.
Screening COc1ccc(CN(C)C(=O)C2(c3ccc(Cl)cc3)CCOCC2)cc1 returned ALOX12 inh inactive[6.33 µM].
CC(C)n1nc(C(=O)NCC(C)(C)N2CCCCC2)c2ccccc2c1=O was read as ALOX12 inh inactive.
`COc1ccc(/C(C)=N/NC(=O)C2CC2)cc1` gave DT40 TDP1 no CPT inactive, RORgamma inh inactive, DT40 TDP1 CPT inactive, Gal4-VP16 FLuc inactive, ELG1 DNA repair inconclusive and ALOX12 inh inactive.
COc1cccc(CNC(=O)Cc2ccc(NC(=O)N3CCCCc4ccccc43)cc2)c1OC was read as DT40 TDP1 no CPT 18µM, DT40 TDP1 CPT inactive and ALOX12 inh inactive.
Screening O=C1CS(=O)(=O)C2(C(=O)N(Cc3ccccc3Cl)c3ccccc32)N1c1ccc(F)cc1 (stereo not drawn) returned DT40 TDP1 no CPT 16.4µM, DT40 TDP1 CPT 14.6µM and ALOX12 inh inactive.
`Cc1csc2nc(-c3ccc(NS(=O)(=O)c4cccs4)cc3)cn12` gave ALOX12 inh inactive.
Screening CCCOc1cccc(C2C(C(=O)c3ccc(C)o3)=C(O)C(=O)N2c2nc(C)c(C(C)=O)s2)c1 (stereo not drawn) returned DT40 TDP1 no CPT 23µM, RORgamma inh 14µM, DT40 TDP1 CPT inconclusive, Gal4-VP16 FLuc inactive, ELG1 DNA repair inactive and ALOX12 inh 1.3µM.
Screening Fc1ccccc1NC(=S)NN(Cc1ccccc1)c1ccccc1 returned DT40 TDP1 no CPT inconclusive, RORgamma inh 4.47µM, DT40 TDP1 CPT inconclusive, Gal4-VP16 FLuc 10µM, ELG1 DNA repair inactive and ALOX12 inh inactive.
Screening CCc1nc2ccc(C(=O)NCc3ccc(OC)cc3)cn2c1N(CCC(C)C)CCN(C)C returned DT40 TDP1 no CPT 16.4µM, DT40 TDP1 CPT inconclusive and ALOX12 inh inactive.
`Cc1ccc(-c2cnc(C(O)c3ccc(Cl)cc3C)[nH]2)cc1` (stereo not drawn) gave DT40 TDP1 no CPT inconclusive, DT40 TDP1 CPT 23µM and ALOX12 inh inactive.
COc1ccccc1CC(=O)Nc1ccc2nc(Nc3cccc(Cl)c3)cc(C)c2c1 was read as DT40 TDP1 no CPT 16µM, DT40 TDP1 CPT 21µM and ALOX12 inh inactive.
For CCCCc1ccc(NC(=O)c2nn(CC)c(=O)c3ccccc23)cc1 the results were ALOX12 inh inactive.
Cc1ccc(OCc2n[nH]c(=S)n2N)cc1C was read as DT40 TDP1 no CPT inactive, RORgamma inh 7.9µM, DT40 TDP1 CPT inactive, Gal4-VP16 FLuc inactive, ELG1 DNA repair inactive and ALOX12 inh inconclusive.
`COc1cccc(C2C(C(=O)Nc3ccc(Cl)cc3)=C(C)Nc3nc4ccccc4n32)c1OC` (stereo not drawn) gave DT40 TDP1 no CPT inconclusive, DT40 TDP1 CPT 20.6µM and ALOX12 inh inactive.
`Cc1ccc(C(=O)NCC(c2ccco2)N2CCc3ccccc32)cc1C` (stereo not drawn) gave DT40 TDP1 no CPT 16µM, DT40 TDP1 CPT 21µM, ELG1 DNA repair inconclusive and ALOX12 inh inactive.
Clc1ccc(-c2nnc(-c3ccccc3)o2)c(Cl)c1 was read as DT40 TDP1 no CPT inactive, RORgamma inh inactive, DT40 TDP1 CPT inactive, Gal4-VP16 FLuc inconclusive, ELG1 DNA repair inconclusive and ALOX12 inh inactive.
Screening O=[S+]([O-])(c1cccs1)N1CCCN(c2nc3ncccc3o2)CC1 returned ALOX12 inh inactive.
Cc1cccc(OCC(=O)Nc2ccc(S(=O)(=O)Nc3onc(C)c3C)cc2)c1C was read as DT40 TDP1 no CPT inconclusive, RORgamma inh inactive, DT40 TDP1 CPT inactive, Gal4-VP16 FLuc inactive, ELG1 DNA repair inactive and ALOX12 inh 40µM!.
CCN(C[C@H]1N[C@@](CC)(C(=O)OC)[C@H]2C(=O)N(Cc3ccccc3)C(=O)[C@@H]12)C(=O)Nc1ccc(OC)cc1 was read as DT40 TDP1 no CPT inactive, DT40 TDP1 CPT inactive, ELG1 DNA repair inactive and ALOX12 inh inactive.
Cc1noc2c(NCCCn3ccnc3)cc(-c3ccccc3)nc12 was read as ALOX12 inh inactive.
For Clc1cccc(Cc2c(-c3cccc(Br)c3)nc3c4ccccc4ccn23)c1 the results were DT40 TDP1 no CPT inactive, DT40 TDP1 CPT inactive and ALOX12 inh inactive.
`COc1ccc(S(=O)(=O)n2cnc3cc(C)c(C)cc32)cc1C` gave DT40 TDP1 no CPT inconclusive, RORgamma inh inactive[0.365 µM], DT40 TDP1 CPT 12µM, ELG1 DNA repair inconclusive and ALOX12 inh inactive.
`O=C(Nc1cccc(Cl)c1)c1ccc2sc([C@H]3C[C@H](O)[C@@H](CO)O3)nc2c1` gave DT40 TDP1 no CPT 23µM, DT40 TDP1 CPT 26µM and ALOX12 inh inactive.
`O=C(NC(=S)NNC(=O)c1ccccc1O)c1ccccc1` gave DT40 TDP1 no CPT 29.1µM, RORgamma inh 11.2µM, DT40 TDP1 CPT inconclusive, Gal4-VP16 FLuc inactive, ELG1 DNA repair inactive and ALOX12 inh inactive.
Cn1c(CSCc2ccc(Cl)c(Cl)c2)nnc1SCC(=O)Nc1nccs1 was read as DT40 TDP1 no CPT 18.4µM, RORgamma inh inactive, DT40 TDP1 CPT 25.9µM, Gal4-VP16 FLuc inactive, ELG1 DNA repair inconclusive and ALOX12 inh inactive.
`CCCCn1c(=O)c2sccc2n(CC(=O)N(CC)c2ccccc2)c1=O` gave ALOX12 inh inactive.
For CCN(CC)C(=O)c1[nH]cnc1C(=O)N[C@@H](C)C(=O)OC(C)(C)C the results were DT40 TDP1 no CPT inactive, RORgamma inh inactive, DT40 TDP1 CPT inactive, Gal4-VP16 FLuc inactive, ELG1 DNA repair inactive and ALOX12 inh inactive.
`Cc1ccc(S(=O)(=O)N2C[C@@H]3CCCC[C@@H]3[C@@H](C)[C@H]2c2cn(Cc3ccccc3)c3ncccc23)cc1` gave DT40 TDP1 no CPT inconclusive, DT40 TDP1 CPT 12µM, ELG1 DNA repair inconclusive and ALOX12 inh inactive.
Screening CCCNC(=O)CCc1nnc2ccc(N3CCC(C)CC3)nn12 returned DT40 TDP1 no CPT inactive, RORgamma inh inactive, DT40 TDP1 CPT inactive, Gal4-VP16 FLuc inactive, ELG1 DNA repair inactive and ALOX12 inh inactive.
For [O-]/[N+](=C\c1ccncc1)c1ccc(Br)cc1 the results were DT40 TDP1 no CPT inconclusive, RORgamma inh inactive, DT40 TDP1 CPT 8.2µM, Gal4-VP16 FLuc inactive and ELG1 DNA repair inconclusive.
Screening COc1cc(/C=C(/C#N)C(=O)NC(C)c2ccccc2)cc(OC)c1O (stereo not drawn) returned DT40 TDP1 no CPT inconclusive, RORgamma inh inactive, DT40 TDP1 CPT inactive, Gal4-VP16 FLuc inactive, ELG1 DNA repair inactive and ALOX12 inh inconclusive.
For Cc1cnc(C2CCNC2)n1Cc1ccccc1 (stereo not drawn) the results were ALOX12 inh inactive.
COc1ccc(CNC(=O)N(C)C2CCc3nn(CC4CC4)c(=O)n3CC2)cc1 (stereo not drawn) was read as ALOX12 inh inactive.
`COc1cc(=O)n2c(c1C(=O)N1CCN(c3cc(C)ccc3C)CC1)CCCC2` gave ALOX12 inh inactive.

Screening results from PubChem BioAssay.
